Here are results for 84 compounds from the supplement of paper PMC10670038.

Structures are written as SMILES. Structures can show the parent of a compound that is named as a salt. ± gives the standard deviation of the averaged measurements. Over roughly 2,000 compounds, “relative cell viability vs DMSO, compound + 0.2 uM CuET” has its median near 1; the lowest 2% begin near 0.25. For the sample, the lowest values were picked, then their nearest neighbours and some compounds at random.

The subject of the test is TE10. Briefly: relative cell viability vs DMSO, compound + 0.2 uM CuET (fraction); TE10 is an esophageal squamous carcinoma line; higher = less cytotoxic. The conditions noted are these: 2 µM; co-treatment: CuET (bis(diethyldithiocarbamate)copper) 0.2 uM; 48 h. As for the experimental part:
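TE10 ESCC cells (1,000/well, 384-well plates) were treated with Selleck bioactive library compounds at 2 uM combined with 0.2 uM CuET (copper diethyldithiocarbamate) for 48 h. Viability was read by CellTiter-Glo and expressed relative to DMSO wells. Two technical replicates (A, B).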
For `C=CC(=O)Nc1cccc(Nc2nc(Nc3ccc(OCCOC)cc3)ncc2F)c1`, the relative cell viability was determined as 0.892 ± 0.11.

For `O=S(=O)(c1ccccc1)N(CC(F)(F)F)c1ccc(C(O)(C(F)(F)F)C(F)(F)F)cc1`, the relative cell viability worked out at 1 ± 0.084. Turning to `CC(C)(O)C1CCC(C)(C2C(O)CC3(C)C4CC(OC5OC(CO)C(O)C(O)C5O)C5C(C)(C)C(OC6OCC(O)C(O)C6O)CCC56CC46CCC23C)O1` (centres undefined) [Astragaloside A], the relative cell viability was 1.15 ± 0.069. With `O=C(O)CCCc1c[nH]c2ccccc12` [3-Indolebutyric acid (IBA)] the figure was 1.12 ± 0.072; with `O=C(/C=C/c1ccc(CN(CCO)CCc2c[nH]c3ccccc23)cc1)NO` [LAQ824 (Dacinostat)], 0.145 ± 0.0072; with `OCc1c[nH]c2ccccc12` [Indole-3-carbinol], 1.1 ± 0.11. Regarding `CC1(C)CCCC2(C)C1CCC1(C)OC(=O)CC12` (centres undefined) [Sclareolide], the relative cell viability was 1.05 ± 0.085.

On to `O=S(=O)(NCCNCC=Cc1ccc(Br)cc1)c1cccc2cnccc12`, for which the relative cell viability was determined as 1.12 ± 0.058. Consider `CCN(CC)C(=S)SSC(=S)N(CC)CC` [Disulfiram], for which the relative cell viability stood at 0.0338 ± 0.0054. Consider `Cn1cc(-c2[nH]c3cc(NC(=O)[C@H](N)C4CCCCC4)cc4c3c2C=NNC4=O)cn1`, for which the relative cell viability was found to be 0.702 ± 0.016. With `NC(=O)C1CCCc2c1[nH]c1ccc(Cl)cc21` (centres undefined) [EX 527 (Selisistat)] the figure was 1.15 ± 0.033. As for `CC(C)c1cc2c(N3CCN(C4=NCC(C)(C)S4)CC3)ncnc2s1` [MI-3 (Menin-MLL Inhibitor)], the relative cell viability stood at 0.972 ± 0.023. With `CC1(C)CCC2=C(O1)c1ccccc1C(=O)C2=O` [Beta-Lapachone] the figure was 0.246 ± 0.051; with `CC1=CC(=O)c2ccccc2C1=O` [Menadione], 0.671 ± 0.13. For the compound `C=CC(=O)Nc1cc(Nc2nccc(-c3c[nH]c4ccccc34)n2)c(OC)cc1N(C)CCN(C)C`, the relative cell viability is 0.476 ± 0.0093. With `Cc1ccc(-n2[nH]c(C)c(N=Nc3cccc(-c4cccc(C(=O)O)c4)c3O)c2=O)cc1C` [Eltrombopag] the figure was 1.04 ± 0.1; with `Cc1ccc(-n2[nH]c(C)c(N=Nc3cccc(-c4cccc(C(=O)O)c4)c3O)c2=O)cc1C` [Eltrombopag Olamine], 1.145 ± 0.0091. With `OC(CC1c2ccccc2-c2cncn21)C1CCCCC1` (centres undefined) the figure was 1.13 ± 0.055; with `C#Cc1cccc(Nc2ncnc3cc(OCCOC)c(OCCO)cc23)c1`, 1.02 ± 0.013; with `C#Cc1cccc(Nc2ncnc3cc(OCCOC)c(OCCOC)cc23)c1` [Erlotinib HCl (OSI-744)], 1.18 ± 0.1.

As for `C#Cc1cccc(Nc2ncnc3cc(OCCOC)c(OCCOC)cc23)c1` [Erlotinib], the relative cell viability is 0.996 ± 0.091. `C#Cc1cccc(Nc2ncnc3cc(OC)c(OCCCCCCC(=O)NO)cc23)c1`: the relative cell viability stood at 0.182 ± 0.024. `CN(C)C(=O)c1ccc(S(=O)(=O)c2ccc(NC(=O)C(C)(O)C(F)(F)F)c(Cl)c2)cc1` (centres undefined): the relative cell viability was 1.2 ± 0.14. In the case of `CCc1cnn2c(NCc3ccc[n+]([O-])c3)cc(N3CCCC[C@H]3CCO)nc12`, the relative cell viability is 0.842 ± 0.12.

With `COCC[n+]1c2c(n(Cc3cnccn3)c1C)C(=O)c1ccccc1C2=O` [YM155 (Sepantronium Bromide)], the relative cell viability came to 0.111 ± 0.0058. The result for `CCCCCCCCCCCCCCCc1cccc(O)c1C(=O)O` [Anacardic Acid] reads 1.26 ± 0.019; that for `CC1(C)Cc2c(-c3ccccc3)c(-c3ccc(Cl)cc3)c(CC(=O)O)n2C1` [Licofelone], 1.17 ± 0.023. With `N#Cc1ccc2[nH]c(O)c(-c3ccc(CN4CCOCC4)cn3)c2c1` the figure was 1.4 ± 0.13. As for `Cc1nc2ccc(-n3ncc(C(=O)c4cc5ccccc5[nH]4)c3N)cc2[nH]1`, the relative cell viability was found to be 0.987 ± 0.053. As for `O=C(Nc1cccc(Cl)c1)c1ccccn1`, the relative cell viability turned out to be 1.24 ± 0.1. `Clc1ccc(NN=C(c2ccccc2)c2ccccn2)nc1`: the relative cell viability was 0.03199 ± 0.00018. For the compound `CN(C)C(=S)NN=C(c1ccccn1)c1ccccn1`, the relative cell viability stood at 0.943 ± 0.047. For the compound `CC(=O)N[C@@H](CC(C)C)C(=O)N[C@@H](CC(C)C)C(=O)N[C@H](C=O)CCCNC(=N)N` [Leupeptin Hemisulfate], the relative cell viability was determined as 1.16 ± 0.025. As to `N#CC(=Cc1ccc(-c2cc(Cl)ccc2Cl)o1)C(=O)Nc1cccc2ncccc12`, the relative cell viability is 1.06 ± 0.03.

On to `COc1cc(C=CC(=O)N2CCC=CC2=O)cc(OC)c1OC` [Piperlongumine], for which the relative cell viability turned out to be 0.392 ± 0.035. The result for `CC(NC(=O)Cc1cc(F)cc(F)c1)C(=O)NC1C(=O)N(C)c2ccccc2-c2ccccc21` (centres undefined) reads 0.97 ± 0.13; that for `CC1=NN(c2ccc(C(=O)O)cc2)C(=O)C1=Cc1ccc(-c2cc(C)c(C)cc2[N+](=O)[O-])o1`, 0.872 ± 0.091; that for `Cc1nc(-c2cn3c(n2)-c2ccc(-c4cnn(C(C)(C)C(N)=O)c4)cc2OCC3)n(C(C)C)n1`, 0.675 ± 0.072. The result for `OCc1ccc(-c2ccc(-c3ccc(CO)s3)o2)s1` reads 0.225 ± 0.01; that for `CC(=O)OCC(=O)[C@@]12N=C(C)O[C@@H]1C[C@H]1[C@@H]3CCC4=CC(=O)C=C[C@]4(C)[C@H]3[C@@H](O)C[C@@]12C` [Deflazacort], 1.03 ± 0.012. `CCOc1nc2cccc(C(=O)O)c2n1Cc1ccc(-c2ccccc2-c2nnn[nH]2)cc1` [Candesartan]: the relative cell viability was determined as 1.06 ± 0.031. The result for `CN(C)Cc1cccc(N=C(c2ccccc2)c2c(O)[nH]c3cc(C(N)=O)ccc23)c1` reads 0.952 ± 0.014. With `Cc1[nH]c2ccccc2c1CCNC(=O)c1cccs1`, the relative cell viability was found to be 1.01 ± 0.15. With `Cc1[nH]c2ccccc2c1C1=C(NCCc2ccc(F)cc2)C(=O)N(C)C1=O`, the relative cell viability is 1.17 ± 0.023. Turning to `Cc1[nH]c2ccccc2c1CCNCc1ccc(/C=C/C(=O)NO)cc1` [Panobinostat (LBH589)], the relative cell viability was found to be 0.151 ± 0.0045. With `COc1c(O)cc2c(c1O)[C@@H]1O[C@H](CO)[C@@H](O)[C@H](O)[C@H]1OC2=O` [Bergenin] the figure was 1.18 ± 0.021; with `CN1CCC(NC(=O)c2cc(-c3c(O)cc(O)cc3Oc3ccc([N+](=O)[O-])cc3)on2)CC1`, 0.6427 ± 0.0019.

With `NC1CC1c1ccc(-c2cccc(O)c2)cc1` (centres undefined), the relative cell viability came to 1.13 ± 0.036. The result for `O=C(/C=C/c1cccc(S(=O)(=O)Nc2ccccc2)c1)NO` [Belinostat (PXD101)] reads 0.195 ± 0.017. Regarding `O=C(C=Cc1ccccc1)NC(NC(=S)Nc1ccc(Cl)cc1)C(Cl)(Cl)Cl` (centres undefined), the relative cell viability came to 0.908 ± 0.014. With `Cn1cc(/C=C/C(=O)c2cccc(F)c2)cc1/C=C/C(=O)NO` the figure was 0.872 ± 0.12; with `COC1C(O)CC(=O)OC(C)CC=CC=CC(OC2CCC(N(C)C)C(C)O2)C(C)CC(CC=O)C1OC1OC(C)C(OC2CC(C)(O)C(O)C(C)O2)C(N(C)C)C1O` (centres undefined) [Spiramycin], 1.11 ± 0.0071.

For `COC(=O)CC(NC(=O)C(C)NC(=O)C(NC(=O)OCc1ccccc1)C(C)C)C(=O)CF` (centres undefined), the relative cell viability amounted to 1.3 ± 0.057. The result for `CN(C)Cc1ccc(S(=O)(=O)n2ccc(/C=C/C(=O)NO)c2)cc1` [Resminostat] reads 0.848 ± 0.19; that for `CCCCc1nc2cc(/C=C/C(=O)NO)ccc2n1CCN(CC)CC` [Pracinostat (SB939)], 0.2435 ± 0.00015. The result for `COc1cc2c(cc1NS(=O)(=O)c1ccc(Br)cc1C)n(C)c(=O)n2C` reads 1.17 ± 0.15. With `CCCC(=O)Nc1cccc(NC(=O)c2ccccc2Br)c1` the figure was 1.01 ± 0.16; with `O=C(O)CCNc1cc(N2CCc3ccccc3CC2)nc(-c2ccccn2)n1`, 0.765 ± 0.0059; with `CNc1nc(Nc2cnn(C3CCN(C4COC4)CC3F)c2Cl)ncc1C(F)(F)F` (centres undefined), 1.195 ± 0.0015. With `Nc1cccc(-c2cc3c(Oc4cccc(O)c4)ncnc3[nH]2)c1`, the relative cell viability stood at 0.976 ± 0.062. As for `CC(C)Oc1ccc(-c2cnc3c(-c4ccnc5ccccc45)cnn3c2)cc1`, the relative cell viability was 1.15 ± 0.088. With `COc1ccc(-c2cnc3c(-c4cccc5ncccc45)cnn3c2)cc1` the figure was 1.17 ± 0.13; with `c1cc(-c2cnn3cc(-c4ccc(N5CCNCC5)cc4)cnc23)c2cccnc2c1`, 0.182 ± 0.0055; with `Cc1c(C(=O)Nc2ccc(N3C[C@@H](C)O[C@@H](C)C3)nc2)cccc1-c1ccc(OC(F)(F)F)cc1` [LDE225 (NVP-LDE225,Erismodegib)], 0.714 ± 0.081.

`CNc1ncnc2c1ncn2[C@@H]1O[C@H](CO)[C@@H](O)[C@H]1O` [N6-methyladenosine (m6A)]: the relative cell viability was found to be 1.06 ± 0.23. Consider `COc1nc(N)nc2c1ncn2[C@@H]1O[C@H](CO)[C@@H](O)[C@@H]1O` [Nelarabine], for which the relative cell viability was 1.21 ± 0.043. With `COc1ccc(C[C@H](N)C(=O)N[C@H]2[C@@H](O)[C@H](n3cnc4c(N(C)C)ncnc43)O[C@@H]2CO)cc1` [Puromycin 2HCl] the figure was 0.249 ± 0.0061; with `Nc1nonc1C(=Nc1ccc(F)c(Cl)c1)NO`, 1.15 ± 0.14. On to `O=C(Nc1cc2cc[nH]c2cn1)c1ccccc1`, for which the relative cell viability is 0.3986 ± 0.0004. Turning to `CS(=O)(=O)N1CCN(Cc2cc3nc(-c4cccc5[nH]ncc45)nc(N4CCOCC4)c3s2)CC1`, the relative cell viability is 0.68 ± 0.0074. For `Cc1c(CN2CCN(C(=O)[C@H](C)O)CC2)sc2c(N3CCOCC3)nc(-c3cnc(N)nc3)nc12`, the relative cell viability came out at 0.495 ± 0.091. With `COc1ccc(-c2nc(N3CCOCC3)c3sc(CN(C)c4ncc(C(=O)NO)cn4)cc3n2)cn1` the figure was 0.1569 ± 0.00068; with `NCCCC[C@@H]1NC(=O)[C@@H](Cc2ccc(O)cc2)NC(=O)[C@H](CC(=O)O)NC(=O)CNC(=O)[C@H](CCCN=C(N)N)NC1=O` [Cyclo(RGDyK)], 1.19 ± 0.27; with `O=C(O)c1ccc(N2C(=O)C(=Cc3ccc(-c4ccc([N+](=O)[O-])cc4)o3)C=C2c2ccccc2)cc1`, 1.1 ± 0.22. The result for `Cc1cc(C)cc(C(=O)NOCCCCCC(=O)NO)c1` reads 0.23 ± 0.02.

As for `Cc1cc(Cl)ccc1OCCCC(=O)NO` [Droxinostat], the relative cell viability came to 0.997 ± 0.063.

On to `O=C(CCCCCCC(=O)Nc1ccccc1)NO` [Vorinostat (SAHA, MK0683)], for which the relative cell viability is 0.473 ± 0.055. The result for `C[C@H](O)[C@H](O)[C@@H](O)[C@@H](O)C=O` [L-(+)-Rhamnose Monohydrate] reads 1.15 ± 0.046; that for `CC(NC(=O)Cc1cc(F)cc(F)c1)C(=O)NC(C(=O)OC(C)(C)C)c1ccccc1` (centres undefined), 1.23 ± 0.04; that for `CN(CCOc1ccc(CC2SC(=O)NC2=O)cc1)c1ccccn1` (centres undefined) [Rosiglitazone maleate], 1.12 ± 0.081. With `CN(CCOc1ccc(CC2SC(=O)NC2=O)cc1)c1ccccn1` (centres undefined) [Rosiglitazone HCl], the relative cell viability came out at 1.06 ± 0.062. With `CN(CCOc1ccc(CC2SC(=O)NC2=O)cc1)c1ccccn1` (centres undefined) [Rosiglitazone] the figure was 1.04 ± 0.052. The result for `COC(=O)C1=C(C#N)NC(C)=C(C(=O)OC(C)C)C1c1cccc([N+](=O)[O-])c1` (centres undefined) [Nilvadipine] reads 1.11 ± 0.1; that for `O=C(Nc1cccc2cccnc12)c1ccc(N2C(=O)C3C4C=CC(C4)C3C2=O)cc1` (stereo not drawn) [IWR-1-endo], 0.994 ± 0.1.
